Laboratory results: publication PMC4336329 (PLoS ONE, 2015)
Among all 310,000 compounds or so, about 2,200 (0.71%) showed an effect of 50% or more. Effects have a minus sign here. The list comes from a sample in which strong results are over-represented; it also holds similar structures and randomly drawn compounds.

The compounds below were run against human ether-à-go-go-related gene (hERG) potassium channel (human, UniProt Q12809) (assay: primary screen, population patch clamp on CHO cells stably expressing hERG; higher = less effect of the substance).
Sequence of human ether-à-go-go-related gene (hERG) potassium channel (Q12809 whole entry, looked up): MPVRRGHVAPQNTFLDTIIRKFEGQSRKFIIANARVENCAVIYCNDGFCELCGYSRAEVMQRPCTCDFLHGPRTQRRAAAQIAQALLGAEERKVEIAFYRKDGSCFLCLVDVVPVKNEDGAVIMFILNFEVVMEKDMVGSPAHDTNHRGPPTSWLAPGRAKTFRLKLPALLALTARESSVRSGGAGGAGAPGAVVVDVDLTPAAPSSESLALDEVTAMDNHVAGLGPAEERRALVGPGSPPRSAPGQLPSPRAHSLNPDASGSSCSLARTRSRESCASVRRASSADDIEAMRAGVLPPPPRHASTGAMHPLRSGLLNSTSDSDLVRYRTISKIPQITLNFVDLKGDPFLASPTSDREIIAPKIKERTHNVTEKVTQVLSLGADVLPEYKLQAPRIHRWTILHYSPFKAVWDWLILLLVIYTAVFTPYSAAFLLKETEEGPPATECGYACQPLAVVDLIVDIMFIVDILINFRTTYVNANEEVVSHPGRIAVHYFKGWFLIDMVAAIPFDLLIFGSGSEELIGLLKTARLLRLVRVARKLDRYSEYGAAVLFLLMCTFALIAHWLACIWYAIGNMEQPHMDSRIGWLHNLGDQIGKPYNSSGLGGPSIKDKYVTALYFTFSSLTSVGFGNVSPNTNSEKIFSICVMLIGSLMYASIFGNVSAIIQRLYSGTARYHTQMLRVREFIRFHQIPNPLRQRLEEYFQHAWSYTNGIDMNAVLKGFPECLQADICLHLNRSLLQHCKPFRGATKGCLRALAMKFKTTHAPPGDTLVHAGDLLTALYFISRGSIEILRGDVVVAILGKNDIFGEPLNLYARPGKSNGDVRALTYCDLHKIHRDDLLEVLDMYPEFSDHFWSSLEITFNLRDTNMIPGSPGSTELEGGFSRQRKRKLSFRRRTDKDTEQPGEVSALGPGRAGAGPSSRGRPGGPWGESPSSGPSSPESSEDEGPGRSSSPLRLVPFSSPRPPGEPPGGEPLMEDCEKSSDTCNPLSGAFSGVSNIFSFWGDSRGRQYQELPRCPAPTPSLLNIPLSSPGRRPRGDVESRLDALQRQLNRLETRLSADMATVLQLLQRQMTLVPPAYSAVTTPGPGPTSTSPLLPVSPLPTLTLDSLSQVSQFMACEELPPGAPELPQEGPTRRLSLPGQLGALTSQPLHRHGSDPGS

Q: With `Cc1cccc(CSc2nnc(-c3ccccn3)n2N)c1` as the compound, how does the “hERG current change (%, negative = inhibition) at 1uM” value read?
A: 9.76%

Q: `CC1CC(C)CN(Cc2nc(N)nc(Nc3ccccc3)n2)C1` (stereo not shown) was tested. Which “hERG current change (%, negative = inhibition) at 1uM” value did it give?
A: -52.3%

Q: With `Cc1nc2nc(-c3ccc(Cl)cc3)nn2c(C)c1Cl` as the compound, how does the “hERG current change (%, negative = inhibition) at 1uM” value read?
A: 13.4%

Q: With `CCCN(C(=O)CCl)C1=CCCCC1` as the compound, how does the “hERG current change (%, negative = inhibition) at 1uM” value read?
A: 26.6%

Q: Which “hERG current change (%, negative = inhibition) at 1uM” value does the source give for `CCCCCCCN1CCC(=O)N([C@H](CO)Cc2ccccc2)CC1` here?
A: -77.2%

Q: For `CCCc1c(C(=O)N/N=C/c2cccnc2)nnn1-c1nonc1N`, which “hERG current change (%, negative = inhibition) at 1uM” value is on record?
A: 16.6%

Q: `CCOCCCn1c(=NC(=O)c2cccs2)c(C#N)cc2c(=O)n3cccc(C)c3nc21` was tested. Which “hERG current change (%, negative = inhibition) at 1uM” value did it give?
A: -53.9%

Q: Which “hERG current change (%, negative = inhibition) at 1uM” value does the source give for `O=C(Nc1ccncc1)c1ccc(F)cc1` here?
A: 7.66%

Q: With `COc1cc(O)oc1C=Nc1ccc(Cl)cc1` as the compound, how does the “hERG current change (%, negative = inhibition) at 1uM” value read?
A: 10.9%

Q: For `O=C(NCc1ccc(Cl)cc1)C(=O)NCC1OCCN1C(=O)c1cccs1` (stereo not shown), which “hERG current change (%, negative = inhibition) at 1uM” value is on record?
A: 3.06%

Q: `CCOc1ccc(N=C2NC(=O)CS2)cc1` was tested. Which “hERG current change (%, negative = inhibition) at 1uM” value did it give?
A: 11.1%

Q: Which “hERG current change (%, negative = inhibition) at 1uM” value does the source give for `CCN(CC)/C(N)=N/c1nc(C)cc(C)n1` here?
A: 3.23%

Q: With `O=C(OCC(=O)N1CCOCC1)c1cnc(Cl)c(Cl)c1` as the compound, how does the “hERG current change (%, negative = inhibition) at 1uM” value read?
A: -0.0536%

Q: `CCN(CC)CCNC(=O)c1cc(-c2ccco2)nc2ccccc12.Cl` was tested. Which “hERG current change (%, negative = inhibition) at 1uM” value did it give?
A: -55%

Q: `CC(NS(=O)(=O)/C=C/c1ccccc1)C(=O)O` (stereo not shown) was tested. Which “hERG current change (%, negative = inhibition) at 1uM” value did it give?
A: 12.5%

Q: With `Cc1ccc(C)c(CN2C(=O)CSc3ccc(C(=O)N4CCCC4)cc32)c1` as the compound, how does the “hERG current change (%, negative = inhibition) at 1uM” value read?
A: 5.65%

Q: `COc1ccc(-c2cc(=[NH+]c3cccc(C(=O)O)c3)c3cc(C)ccc3o2)cc1.[O-][Cl+3]([O-])([O-])[O-]` was tested. Which “hERG current change (%, negative = inhibition) at 1uM” value did it give?
A: 6.72%

Q: `CC1CC(C)CN(S(=O)(=O)c2ccc(Oc3ccc([N+](=O)[O-])cc3)cc2)C1` (stereo not shown) was tested. Which “hERG current change (%, negative = inhibition) at 1uM” value did it give?
A: 14.4%

Q: For `CC(C1CC1)N(C(=O)NC1CCS(=O)(=O)C1)c1ccccc1` (stereo not shown), which “hERG current change (%, negative = inhibition) at 1uM” value is on record?
A: 6.55%

Q: Which “hERG current change (%, negative = inhibition) at 1uM” value does the source give for `CCCCCC(O)(CCN1CCCCC1)c1ccccc1.Cl` (stereo not shown) here?
A: -84.7%

Q: `Cc1cc(C)cc(NC(=S)NC2CC3CCCC(C2)N3CC(C)C)c1` (stereo not shown) was tested. Which “hERG current change (%, negative = inhibition) at 1uM” value did it give?
A: 11.3%

Q: Which “hERG current change (%, negative = inhibition) at 1uM” value does the source give for `CCOc1ccc2c(c1)sc(N)[n+]2Cc1cc(C)cc2cccnc12.[Br-]` here?
A: -56.2%

Q: `CC(C)COC(=O)CCNc1n[nH]c(=O)[nH]c1=O` was tested. Which “hERG current change (%, negative = inhibition) at 1uM” value did it give?
A: 3.64%

Q: Which “hERG current change (%, negative = inhibition) at 1uM” value does the source give for `COc1ccc(C(=O)N2CCN(C(C)=O)CC2)cc1S(=O)(=O)N1CCOCC1` here?
A: 14.4%

Q: For `CCCN1CCN(CCCNC(=O)c2ccc3c(c2)NC(=O)c2ccccc2S3)CC1`, which “hERG current change (%, negative = inhibition) at 1uM” value is on record?
A: 9.21%

Q: `COC(=O)c1cc(NC(=O)Cc2ccc(OC)cc2)cc(C(=O)OC)c1` was tested. Which “hERG current change (%, negative = inhibition) at 1uM” value did it give?
A: 14.7%

Q: Which “hERG current change (%, negative = inhibition) at 1uM” value does the source give for `N#Cc1ccc(C2=CC(=O)C[C@H](c3ccc(Cl)cc3)C2)cc1` here?
A: -51.9%

Q: With `COc1ccc(NC(=O)CSc2n[nH]c(-c3ccccn3)n2)cc1` as the compound, how does the “hERG current change (%, negative = inhibition) at 1uM” value read?
A: 13%

Q: Which “hERG current change (%, negative = inhibition) at 1uM” value does the source give for `COc1ccc(NC(=O)NCCN2CCN(c3cc(OC)ccc3OC)CC2)cc1` here?
A: 13.5%

Q: How did the “hERG current change (%, negative = inhibition) at 1uM” value turn out when `Cn1cc(-c2nnnn2-c2ccc(Cl)cc2)c(=O)c2ccccc21` was run?
A: -66.3%

Q: `CC(Nc1nc(N2CCN(CCO)CC2)nc2ccccc12)c1ccccc1` (stereo not shown) was tested. Which “hERG current change (%, negative = inhibition) at 1uM” value did it give?
A: -25.9%

Q: `Cc1ccccc1Nc1nc(N)nc(CSc2nc3ccccc3c(=O)n2C)n1` was tested. Which “hERG current change (%, negative = inhibition) at 1uM” value did it give?
A: 9.44%

Q: For `Cc1ccc(N2CCN(CC(O)COc3ccc([N+](=O)[O-])cc3)CC2)cc1` (stereo not shown), which “hERG current change (%, negative = inhibition) at 1uM” value is on record?
A: -65.4%

Q: `Cc1cccc(NC(=O)c2cc([N+](=O)[O-])ccc2N2CCN(C)CC2)c1` was tested. Which “hERG current change (%, negative = inhibition) at 1uM” value did it give?
A: -41.2%

Q: With `COc1cc(O)c(C(CC(=O)N2CCCC(C)C2)c2ccc3c(c2)OCO3)c(OC)c1` (stereo not shown) as the compound, how does the “hERG current change (%, negative = inhibition) at 1uM” value read?
A: 14.5%

Q: With `CCn1cc(Br)c(C(=O)N(C)Cc2ccccc2)n1` as the compound, how does the “hERG current change (%, negative = inhibition) at 1uM” value read?
A: 11.4%

Q: How did the “hERG current change (%, negative = inhibition) at 1uM” value turn out when `O=C1c2[nH]nc(-c3ccccc3O)c2C(c2ccc(F)cc2)N1Cc1ccco1` (stereo not shown) was run?
A: 13.1%

Q: Which “hERG current change (%, negative = inhibition) at 1uM” value does the source give for `CC(=O)Nc1ccc(Oc2sc(C(=O)c3ccccc3)c(N)c2C#N)cc1` here?
A: 9.56%

Q: Which “hERG current change (%, negative = inhibition) at 1uM” value does the source give for `Cc1ccc(Cn2c(CN3CC(C)OC(C)C3)nc3c2c(=O)[nH]c(=O)n3C)cc1` (stereo not shown) here?
A: -3.88%

Q: For `COc1ccccc1CNC(=O)CSc1nc2ccccc2c(=O)n1CCCN1CCOCC1`, which “hERG current change (%, negative = inhibition) at 1uM” value is on record?
A: -6.17%

Q: For `COc1cc(C(CCN2CCN(c3ccccc3)CC2)c2c(OC)cc(OC)c3c(C)cc(=O)oc23)cc(OC)c1OC` (stereo not shown), which “hERG current change (%, negative = inhibition) at 1uM” value is on record?
A: 9.23%

Q: For `CCOC(=O)C1(CCOc2ccccc2)CCN(Cc2cc(OC)c(O)cc2Cl)CC1`, which “hERG current change (%, negative = inhibition) at 1uM” value is on record?
A: 7.21%

Q: For `COC(=O)c1cc(Br)c(=O)n(CCc2ccc(F)cc2)c1`, which “hERG current change (%, negative = inhibition) at 1uM” value is on record?
A: -3.04%
